Assay results: PubChem BioAssay (Tox21)
Results filed as inconclusive are left out. A call without a number means that no potency is given here. The source made the active and inactive calls. Calls come from the whole dose curve; as a rule, active = well fitted cell-killing curve with a large enough effect in the repeat runs; inconclusive = weak or mixed curves, or effect the other way; inactive = flat fitted curve, though single readings scatter.
Potency is the fitted concentration of half-maximal effect.

Test: Caspase-3/7 induction in HepG2 cells by small molecules, qHTS cell viability counter screen (AID 1346981); note: nearly all actives have a fitted effect of over 30% in size
Settings: CellTiter-Fluor fluorescence, 17 h; series mostly up to 92.4 µM
From the text: U.S. Tox21 Program National Center for Advancing Translational Sciences [NCATS] NIH Chemical Genomics Center [NCGC] U.S. Environmental Protection Agency [EPA] National Institutes of Environmental Health Sciences [NIEHS] National Toxicology Program [NTP] U.S. Food and Drug Administration [FDA] Tox21 Assay Overview: Apoptosis is a process of programmed cell death and plays a central role in the development of multicellular organisms. It is a highly regulated process and induces cell death by activating caspases, which are the members of cysteine aspartic acid-specific protease (caspase) family. Caspases involved in apoptosis are classified by their mechanism of action as initiator caspases (caspase-2, -8, -9 and -10) and executioner caspases (caspase-3, -6, and -7). Inhibition of apoptosis results in number of cancers, autoimmune diseases, inflammatory diseases and viral infection. To identify small molecule compounds that induce apoptosis, a homogeneous, luminescent Caspase-Glo 3/7 assay was used. Wild type HepG2 cells were used to screen Tox21 libraries for identifying caspase-3/7 activity inducers. Also cytotoxicity of the compounds was tested in parallel by measuring the cell viability using CellTiter-Fluor assay system in the same wells.
Tox21 Assay Protocol Summary: HepG2 cells were dispensed at 2,000 per well in 5uL of culture medium into white solid bottom 1536-well plates (Corning Life Sciences, Corning, NY) using a Multidrop Combi (Thermo Scientific, Waltham, MA) dispenser. The assay plates were incubated at 37 C and 5% CO2 for 5hr, and then 23nL of compounds dissolved in DMSO and positive control were transferred using a Pintool station ([…], San Diego, CA). The assay plates were incubated at 37C and 5% CO2 for 17hr. For cytotoxicity read, after 16hr incubation at 37C, 1uL CellTiter-Fluor reagent (Promega Corporation, Madison, WI) was added to each well of the assay plates using Flying Reagent Dispenser (FRD, Aurora Discovery, San Diego, CA). After 1hr incubation at 37C and 5% CO2, the fluorescence signal was quantified using a ViewLux plate reader (PerkinElmer, Shelton, CT).
For `C[C@@H](CN(C)C)CN1c2ccccc2Sc2ccccc21`, the Potency was “inactive”. For `O=C(/C=C/c1ccc(O)c(O)c1)O[C@@H]1C[C@@](OC(=O)/C=C/c2ccc(O)c(O)c2)(C(=O)O)C[C@@H](O)[C@@H]1O`, the Potency was “inactive”. In the case of `CC(C)c1nc(CN(C)C(=O)N[C@H](C(=O)N[C@@H](Cc2ccccc2)C[C@H](O)[C@H](Cc2ccccc2)NC(=O)OCc2cncs2)C(C)C)cs1`, the Potency is reported as 21.1 µM (active). In the case of `FC(F)(F)c1ccccc1Cl`, the Potency is reported as “inactive”. With `Oc1c(I)cc(I)c2cccnc12` the Potency was “inactive”. In the case of `Oc1cccc(Nc2ccccc2)c1`, the Potency is reported as “inactive”. With `CN1CCCC(CC2c3ccccc3Sc3ccccc32)C1` (stereo not given) the Potency was “inactive”. In the case of `CCCCC(CC)CN` (stereo not given), the Potency is reported as “inactive”. In the case of `CCN(CC)CCNC(=O)COc1ccc(OC)cc1`, the Potency is reported as “inactive”. In the case of `O=C(OCC(O)CO)c1ccccc1Nc1ccnc2cc(Cl)ccc12` (stereo not given), the Potency is reported as “inactive”. In the case of `Nc1ccc(N=Nc2ccccc2)c(N)c1`, the Potency is reported as 53.3 µM (active). In the case of `CN1C(C(=O)Nc2ccccn2)=C(O)c2sccc2S1(=O)=O`, the Potency is reported as “inactive”. In the case of `Oc1cc2c(cc1O)[C@H]1c3ccc(O)c(O)c3OC[C@@]1(O)C2`, the Potency is reported as 55.1 µM (active). For `CC(=O)OCC(=O)NCCCOc1cccc(CN2CCCCC2)c1`, the Potency was “inactive”. With `CC1(C)S[C@@H]2[C@H](NC(=O)C(c3ccccc3)S(=O)(=O)O)C(=O)N2[C@H]1C(=O)O` (stereo not given in full) the Potency was “inactive”. With `COC(=O)CS` the Potency was “inactive”. With `OCCN1CCN(CCCN2c3ccccc3Sc3ccc(Cl)cc32)CC1` the Potency was 26.6 µM (active). In the case of `CN(C(=O)CN(CCO)CC(=O)N(C)C(C)(C)Cc1ccccc1)C(C)(C)Cc1ccccc1`, the Potency is reported as “inactive”. In the case of `COc1ncnc(NS(=O)(=O)c2ccc(N)cc2)c1OC`, the Potency is reported as “inactive”. In the case of `Cc1ccco1`, the Potency is reported as “inactive”. For `C/C=C\C/C=C/CCCCCCCCOC(C)=O`, the Potency was “inactive”. For `CC(C)(C)CC(=O)OCC(=O)[C@@]1(O)CC[C@H]2[C@@H]3CCC4=CC(=O)C=C[C@]4(C)[C@H]3[C@@H](O)C[C@@]21C`, the Potency was “inactive”. In the case of `O=C(CCc1ccc(O)cc1)c1c(O)cc(O)cc1O`, the Potency is reported as “inactive”. For `CCCCCCCC/C=C\CCCCCCCCO`, the Potency was “inactive”. In the case of `Cc1ccc2c(Br)cc(Br)c(O)c2n1`, the Potency is reported as “inactive”. In the case of `CO[C@]1(NC(=O)CSC(F)F)C(=O)N2C(C(=O)O)=C(CSc3nnnn3CCO)CO[C@H]21`, the Potency is reported as “inactive”. For `CCCCC(CC)COP(=O)(O)O` (stereo not given), the Potency was “inactive”. For `Cc1cc(C)c(N)cc1C`, the Potency was “inactive”. For `Nc1nc2ccc([N+](=O)[O-])cc2s1`, the Potency was 61.1 µM (active). In the case of `CCCCCC[C@@H](O)C/C=C\CCCCCCCC(=O)OCC(O)CO` (stereo not given in full), the Potency is reported as “inactive”. With `CCC(OCCCOC)OC(C)=O` (stereo not given) the Potency was “inactive”. In the case of `CN(C)CCN1C(=O)c2ccccc2N(C)c2ccccc21`, the Potency is reported as “inactive”. For `CC(CN(C)C)C(C)(O)Cc1ccc(Cl)cc1` (stereo not given), the Potency was “inactive”. In the case of `CCc1ccccc1`, the Potency is reported as “inactive”. For `C=C1c2cccc(O)c2C(O)=C2C(=O)[C@]3(O)C(O)=C(C(N)=O)C(=O)[C@@H](N(C)C)[C@@H]3[C@@H](O)[C@H]12`, the Potency was “inactive”. For `C=Cc1ccc(S(=O)(=O)O)cc1`, the Potency was “inactive”. With `CC(=O)Oc1ccc([N+](=O)[O-])cc1CCl` the Potency was 27.3 µM (active). With `CCOC(=O)c1ccc(O)c(O)c1` the Potency was “inactive”. With `O=C(O)c1cccc(-c2noc(-c3ccccc3F)n2)c1` the Potency was “inactive”. In the case of `CCC(C)(C)OC`, the Potency is reported as “inactive”.
